Outcome and AC50 data for 40 molecules are collected here from PubChem BioAssay (EPA / NIEHS).

Active and inactive are the calls of the source. Rule for the calls: active = hit-call score of the fitted dose curve at least 0.9, where 1 is the maximum; inactive = score below 0.9.

This assay can be described thus: BSK_3C_Proliferation: Cell Proliferation Assessment in the BioMAP Diversity Plus: 3C Assay (AID 2283006).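 For AC50: potency may reflect either rise or fall in cell number versus DMSO.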 As to conditions: primary human endothelial cells (HUVEC). How it is done:
BSK_3C is a cell-based, multiplexed-readout assay that uses umbilical vein endothelium, a human vascular primary cell, with measurements taken at 24 hours after chemical dosing in a 96-well plate.BSK_3C_Proliferation is an assay component measured in the BSK_3C assay. It measures 0.1% sulforhodamine related to cell proliferation using Sulforhodamine staining technology.Data from the assay component BSK_3C_Proliferation was analyzed into 1 assay endpoint. This assay endpoint, BSK_3C_Proliferation, was analyzed with bidirectional fitting relative to DMSO as the negative control and baseline of activity. Using a type of viability reporter, measures of total protein for gain or loss-of-signal activity can be used to understand the viability at the cellular-level. Furthermore, this assay endpoint can be referred to as a secondary readout, because this assay has produced multiple assay endpoints where this one serves a viability function. To generalize the intended target to other relatable targets, this assay endpoint is annotated to the cell cycle intended target family, where the subfamily is proliferation.
The levels of cell surface (or secreted, indicated by the prefix "s") biomarker endpoints were measured by ELISA. Overt cytotoxicity to cells in confluent adherent cultures (all systems other than the BT system) was assessed by measuring total protein levels using sulforhodamine B (SRB) staining in parallel cultures at the time of biomarker measurements, indicated as SRB endpoints. For proliferation assays for adherent cell types, individual cell types are cultured at sub-confluence and relative cell numbers quantified by SRB staining at time points optimized for each system (48 h: 3C and CASM3C systems; 72 h: BT and HDF3CGF systems; 96 h: SAg system). SRB was performed by staining cells with 0.1% SRB after fixation with 10% TCA and reading wells at 560 nm.Viability and proliferation of PBMC (T cells) was quantified by Alamar Blue reduction for the SAg and BT systems. For PBMC viability (referred to as PBMC Cytotoxicity within the assay endpoint names), cells were plated (75,000/well in a 96-well plate) and then chemical samples added for 1 h before addition of activators, SEB and TSST-1 (20 ng/mL final concentration each). Cells were incubated for 90 h. Then, Alamar Blue (20 uL/well) (Invitrogen, Cat DAL1100) was added for 6 h, and the plates were read with a fluorescence microplate reader at 546/580 nm (excitation/emission). For PBMC proliferation, cells were plated and activated as above but incubated for only 16 h prior to addition of Alamar Blue. Plates were read after 6 h.
As for `CCCCCCCCCCCCc1ccccc1`, the result was inactive.
On to `Clc1nc(Cl)c(Cl)c(Cl)c1Cl`, for which the AC50 is 20 µM (active).
Regarding `CCCCCCc1ccc(O)cc1O`, the AC50 was 30.2 µM (active).
Regarding `CCn1nc(Cc2ccccc2)cc1C1CCN(C[C@H]2C[C@H](N(C)[C@@H](C(=O)O)C(C)C)C[C@@H]2c2cccc(F)c2)CC1`, the result was inactive.
The same measure, in the same setting: in the case of `Nc1nc2ncc(CNc3ccc(C(=O)N[C@@H](CCC(=O)O)C(=O)O)cc3)nc2c(=O)[nH]1` it was “inactive”.
On the same count and under the same terms, in the case of `CC1(C)C(=O)N(Br)C(=O)N1Br` it was “inactive”; in that of `CC[C@H]1OC(=O)[C@H](C)[C@@H](O[C@H]2C[C@@](C)(OC)[C@@H](O)[C@H](C)O2)[C@H](C)[C@@H](O[C@@H]2O[C@H](C)C[C@H](N(C)C)[C@H]2O)[C@](C)(O)C[C@@H](C)C(=O)[C@H](C)[C@@H](O)[C@]1(C)O`, “inactive”.
As for `CCOC(=O)c1ccc(C2CCC(NC[C@H](O)COc3ccc(O)c(NS(C)(=O)=O)c3)CC2)cc1` (stereo not given in full), the AC50 was 28.1 µM (active).
For the molecule `CN(C)c1ccc(N=NS(=O)(=O)O)cc1`, the result was inactive.
The same measure, in the same setting: the same measure for `CCCC(=O)OCC`: “inactive”.
In the case of `CC(=O)OCCC(C)C`, the result was inactive.
Regarding `NC(=O)NO`, the result was inactive.
On the same count and under the same terms, the same measure for `Cc1ccc(C)c(O)c1`: “inactive”; for `COC(=O)CC(=O)OC`: “inactive”; for `Cn1c(=O)cc(Oc2ccc(F)cc2F)c2cnc(NCC(C)(C)O)nc21`: “inactive”.
Same read-out and setting: in the case of `CC(=O)OC[C@H]1O[C@@](COC(C)=O)(O[C@H]2O[C@H](COC(C)=O)[C@@H](OC(C)=O)[C@H](OC(C)=O)[C@H]2OC(C)=O)[C@@H](OC(C)=O)[C@@H]1OC(C)=O` it was “inactive”; in that of `CCNc1ccccc1`, “inactive”.
On the same count and under the same terms, in the case of `Nc1cccc(N)c1` it was “inactive”; in that of `CC(O)CN(CCN(CC(C)O)CC(C)O)CC(C)O` (stereo not given), “inactive”.
For `Cc1c(-c2cccnc2)c2ccccc2n1CCCCC(=O)O`, the half-maximal activity concentration (AC50) is 17.4 µM (active).
`CCOc1cccc(-n2cc(C(=O)N3CCN(c4cc(C(=O)O)c5ccccc5c4)CC3)nc2-c2ccc(C)cc2)c1`: the AC50 was 13.5 µM (active).
As for `CC(=O)c1ccc2c(c1)[C@H](NC(=O)c1ccc(F)cc1)[C@@H](O)C(C)(C)O2`, the result was inactive.
With `On1ccccc1=S`, the half-maximal activity concentration (AC50) is 4.91 µM (active).
Turning to `O=C(O)CC(O)C(=O)O` (stereo not given), the outcome was inactive.
Turning to `CCC(C)(C)C(=O)O[C@H]1C[C@@H](C)C=C2C=C[C@H](C)[C@H](CC[C@@H]3C[C@@H](O)CC(=O)O3)[C@H]21`, the concentration at half-maximal activity (AC50) was 4.32 µM (active).
Turning to `O=C(O)c1cccc(Oc2ccccc2)c1`, the result was inactive.
Still for that read-out and setting: in the case of `CC(C)=CCC/C(C)=C\CO` it was “inactive”.
Still for that read-out and setting: the same measure for `CCOCCOCCOCCO`: “inactive”; for `CCN(C(=O)c1cc(C)cc(OC[C@H](C)Nc2ccncc2)c1)C(C)C`: “inactive”.
On the same count and under the same terms, the same measure for `CCCCC(CC)COC(=O)CCCCCCCCC(=O)OCC(CC)CCCC` (stereo not given): “inactive”.
Regarding `Oc1ccc2c(c1)-c1ccccc1C2`, the AC50 was 15.4 µM (active).
In the case of `C1N2CN3CN1CN(C2)C3`, the result was inactive.
The same measure, in the same setting: the same measure for `O=C(O)c1cc(N=Nc2ccc(S(=O)(=O)Nc3ccccn3)cc2)ccc1O`: “inactive”.
Still for that read-out and setting: in the case of `COCCOCCOCCOC` it was “inactive”; in that of `CCOCCO`, “inactive”.
On the same count and under the same terms, the same measure for `CCOC(=O)CC(CC(=O)OCC)(OC(C)=O)C(=O)OCC`: “inactive”; for `CC(C)=CCCC(C)=CC=O`: “inactive”.
`Cc1[nH]cnc1C[C@H]1CCc2c(C)c3ccccc3n2C1=O`: the concentration at half-maximal activity (AC50) was 26.1 µM (active).
As to `CC1=CC(=O)CC(C)(C)C1`, the outcome was inactive.
On the same count and under the same terms, the same measure for `COCCOc1cc2cc(C(=O)NC3CCN(C(C)C)CC3)n(CC(=O)Nc3ccc(Cl)cn3)c2cn1`: “inactive”.
